Screening data deposited in PubChem by National Center for Advancing Translational Sciences (NCATS).
An excerpt weighted towards active compounds, which were near 12% of everything screened.
RORg inh: inhibitors of mouse ROR gamma transcriptional activity; P51450; Drosophila S2 Gal4-RORgamma UAS-luciferase reporter, 20 h; AID 2551; 5.4% of 310,000 active; Potency, µM (highest dose often 53.6 µM), for the others: at the top dose activity change, negative = inhibition, usual class: inhibitors; further: nearly all actives have a fitted effect of over 60% in size
Target sequence (P51450 whole entry, looked up, the tested form may be a part): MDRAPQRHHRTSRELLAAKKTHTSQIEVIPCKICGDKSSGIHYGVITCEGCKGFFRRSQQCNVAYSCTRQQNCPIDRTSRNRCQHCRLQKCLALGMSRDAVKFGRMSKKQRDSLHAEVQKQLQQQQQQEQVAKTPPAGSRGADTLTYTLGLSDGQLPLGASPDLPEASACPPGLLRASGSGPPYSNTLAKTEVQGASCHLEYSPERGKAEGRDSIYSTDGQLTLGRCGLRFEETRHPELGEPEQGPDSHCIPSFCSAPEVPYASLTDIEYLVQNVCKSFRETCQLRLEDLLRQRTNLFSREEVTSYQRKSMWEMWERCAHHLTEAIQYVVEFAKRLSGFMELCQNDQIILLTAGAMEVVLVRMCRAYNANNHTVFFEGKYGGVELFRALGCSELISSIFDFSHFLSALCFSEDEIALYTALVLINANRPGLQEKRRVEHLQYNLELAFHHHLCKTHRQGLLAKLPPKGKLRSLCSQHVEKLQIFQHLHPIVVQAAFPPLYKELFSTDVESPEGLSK
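ROR gamma transcriptional activity was tracked as Gal4-UAS luciferase output in stably transfected Drosophila Schneider cells, with compound added 1 hr before 700 uM copper sulfate induction and a 20 hr ambient-temperature incubation.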
PLK1 PBD inh: blocks phosphopeptide binding to human PLK1 polo-box domain | Plk1 PBD binding of FITC phosphopeptide, fluorescence polarization | Potency, µM, inactives show max response, negative = inhibition, usual class: inhibitors | 2.8% of 360,000 active; further: series mostly up to about 57 µM; nearly all actives have a fitted effect of over 65% in size
Sfp PPTase inh: Sfp phosphopantetheinyl transferase inhibition; Biochemical Sfp PPTase activity, qHTS; Potency, µM, inactives show largest response in the series, negative = inhibition, actives largely listed as inhibitors; 3.5% of 310,000 active;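 further: the enzyme is Sfp with the accession as filed and its product quenches rhodamine fluorescence; 0% = enzyme reaction without inhibitor and -100% = no enzyme wells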
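Fluorescence-quenching assay with 15 nM Sfp, 5 uM rhodamine-CoA and 12.5 uM BHQ-2-labelled ybbR peptide in pH 7.6 Hepes/MgCl2 buffer. Enzyme was pre-incubated with compound for 15 min at room temperature. Rate was taken from the 30-min fluorescence change (525/598 nm).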
VP16 counter: Gal4-VP16 reporter inhibition counter-screen | Drosophila S2 Gal4-VP16 UAS-luciferase, luminescence, 20 h | Potency, µM (series often up to 53.6 µM), for inactives: at the top dose activity, negative = inhibition, most hits filed as inhibitors | 3.5% of 310,000 active | AID 2546;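 further: Gal4-VP16 expression switched on by copper sulfate through the metallothionein promoter; nearly all actives have a fitted effect of over 50% in size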
ALDH1A1 inh: ALDH1A1 (human) enzyme inhibition; P00352; Purified ALDH1A1, NADH fluorescence, propionaldehyde substrate; Potency, µM (titrated, usually from 75.3 µM), inactives show at the highest dose activity, negative = inhibition, usual class: inhibitors; 7.3% of 220,000 active; active means well fitted inhibition curve with a large enough effect, not every such curve was filed as active; inconclusive means small, poorly fitted or top-dose-only effect, or another doubt; inactive means no such curve, though single readings can be large or run the other way;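 further: plate controls were no enzyme wells and a reference inhibitor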
An asterisk follows results filed as active; [ ] = remark or other dose. Unless noted, the call rests on the fitted dose curve; in most records, active means well fitted curve in the direction sought with a large enough effect; inconclusive means small, poorly fitted or top-dose-only effect, or another doubt; inactive means no such curve, though single readings can be large; an effect the other way counts as inactive or inconclusive. Unless noted, on the % scale 0 is the no-effect control and ±100 the full control effect; potency means the concentration at half of the fitted maximal effect.

Results for COc1ccccc1CNC(=O)[C@@H](NC(=O)C1CCN(C(=O)[C@@H]2CCCN2C(=O)OC(C)(C)C)CC1)C(C)C ?
RORg inh: 7.9µM*; PLK1 PBD inh: -11%; Sfp PPTase inh: 22%; VP16 counter: 12%

How did COc1ccccc1OCCC(=O)OCC(=O)c1[nH]c(C)c(C(C)=O)c1C do in these assays?
RORg inh: 14µM*; PLK1 PBD inh: -7%; Sfp PPTase inh: 5%; VP16 counter: inconclusive; ALDH1A1 inh: 25µM*

What do the screens show for `CC(C)c1ccc(/C=N/NC(=O)C(=O)NCCCN2CCOCC2)cc1`?
RORg inh: -9%[10 µM]; PLK1 PBD inh: -14%; Sfp PPTase inh: 0%; VP16 counter: -4%; ALDH1A1 inh: 14µM*

What do the screens show for `COc1ccccc1OCC(=O)Nc1cc(S(=O)(=O)N2CCOCC2)ccc1N1CCCCC1`?
PLK1 PBD inh: 24µM*

What do the screens show for `CCOC(=O)c1nn(-c2ccc(Cl)cc2)c(=O)c(C#N)c1C`?
RORg inh: 4%[1.91 µM]; PLK1 PBD inh: -6%; Sfp PPTase inh: -1%; VP16 counter: -5%

Results for COc1ccc(N(CC(=O)NC2CC3CCC2C3)S(=O)(=O)c2ccc(C)cc2)cc1Cl (stereo not given) ?
PLK1 PBD inh: 1%

Results for Nc1nc(Sc2c([N+](=O)[O-])cc(C(F)(F)F)cc2[N+](=O)[O-])n[nH]1 ?
RORg inh: 10µM*; PLK1 PBD inh: 2.4µM*; Sfp PPTase inh: inconclusive; VP16 counter: 16µM*; ALDH1A1 inh: -3%

Results for Cc1c(-c2n[nH]c(=S)n2-c2ccc(C(F)(F)F)cc2)nnn1-c1ccccc1 ?
RORg inh: 5.6µM*; PLK1 PBD inh: -13%; Sfp PPTase inh: 2%; VP16 counter: inconclusive; ALDH1A1 inh: inconclusive

How did O=C(c1ccc(Cl)c(S(=O)(=O)N2CCOCC2)c1)N1CCc2ccccc2C1 do in these assays?
PLK1 PBD inh: -15%

Results for COc1ccc(-c2nc3cnc(N4CCN(C)CC4)nc3n(CCc3ccccc3)c2=O)cc1 ?
RORg inh: -1%; Sfp PPTase inh: 26%; VP16 counter: 0%; ALDH1A1 inh: inconclusive

Results for O=C(NCc1ccc(Cl)cc1)c1cc2ccccc2oc1=O ?
RORg inh: -31%; PLK1 PBD inh: -3%; Sfp PPTase inh: 4%; VP16 counter: -12%

Results for C=CCOC(=O)C1=C[C@H](c2ccc(C(F)(F)F)cc2)C[C@H](OCCCCO)O1 ?
PLK1 PBD inh: -23%

What do the screens show for `Cc1cc(N2O[C@]34C=C[C@]25C[C@@H](O)CC[C@]5(C)C3CC[C@]2(C)[C@@H]([C@H](C)/C=C/[C@H](C)C(C)C)CC[C@H]24)no1` (stereo not given in full)?
PLK1 PBD inh: 24µM*

What do the screens show for `O=C1CSC(c2ccc(F)c(F)c2)N1c1ccccc1F` (stereo not given)?
RORg inh: -2%; PLK1 PBD inh: -20%; Sfp PPTase inh: 20%; VP16 counter: -1%

Results for O=C(CCCn1c(SCC(=O)NCC2CCCO2)nc2ccccc2c1=O)NCc1ccccc1 (stereo not given) ?
RORg inh: -5%; PLK1 PBD inh: -1%; Sfp PPTase inh: 17%; VP16 counter: -1%; ALDH1A1 inh: 1%

Results for CC(C)COC[C@H](CN(Cc1ccccc1)c1ccccc1)N1CCCC1 ?
RORg inh: -25%[16.9 µM]; Sfp PPTase inh: 5%; VP16 counter: -10%[17 µM]; ALDH1A1 inh: 6%[20.9 µM]

What do the screens show for `COC(=O)C1=C(C(=O)OC)SC2(S1)C(C(=O)OC)=C(C(=O)OC)SC1=C2c2cc(C)cc(C)c2NC1(C)C`?
RORg inh: 13µM*; PLK1 PBD inh: -18%; Sfp PPTase inh: 9%; VP16 counter: -17%; ALDH1A1 inh: 6%

How did C[C@]12c3[nH]c4ccc(Cl)cc4c3CCN1C(=O)[C@@H](CC(=O)NCc1ccco1)C[C@@H]2C(=O)N1CCCCC1 do in these assays?
PLK1 PBD inh: 0%

Results for CC1(C)CC(=O)C(C(c2cccc(O)c2O)C2C(=O)CC(C)(C)CC2=O)C(=O)C1 ?
ALDH1A1 inh: 14%[13.5 µM]

How did CC(=O)c1c(C)[nH]c(C(=O)Nc2nc(C)cs2)c1C do in these assays?
RORg inh: 4.5µM*; PLK1 PBD inh: -1%; Sfp PPTase inh: 0%; VP16 counter: 10µM*; ALDH1A1 inh: 8%

What do the screens show for `CC(C)(C)Cc1c(-c2ccc(C#N)cc2)nc2c(Cl)cc(C(F)(F)F)cn12`?
PLK1 PBD inh: -23%

Results for CCCCc1ccc(NC(=S)N2CCCC2)cc1 ?
RORg inh: 11µM*; PLK1 PBD inh: 3%; Sfp PPTase inh: 10%; VP16 counter: 10µM*

What do the screens show for `COC(=O)C(Cc1c[nH]c2ccccc12)NC(=O)c1cccs1` (stereo not given)?
RORg inh: 31%; PLK1 PBD inh: -3%; Sfp PPTase inh: 5%; VP16 counter: -15%; ALDH1A1 inh: -7%

What do the screens show for `CC(C)N1CC2(CC(c3ccccc3C(F)(F)F)=NO2)CN1C(=O)c1ccco1` (stereo not given)?
PLK1 PBD inh: -10%

What do the screens show for `O=C1c2ccccc2C(Cc2ccnc(F)c2)(Cc2ccnc(F)c2)c2ccccc21`?
RORg inh: 35%; Sfp PPTase inh: 8%; VP16 counter: 1%; ALDH1A1 inh: 5%

What do the screens show for `CC(=O)N1[C@H](C)C=C[C@]1(Cc1ccccc1)C(=O)NCc1ccc(C)o1`?
RORg inh: inconclusive; Sfp PPTase inh: 22µM*; VP16 counter: inconclusive; ALDH1A1 inh: inconclusive

How did COCCN(C(=S)Nc1ccc(C)cc1C)C(C)c1ccco1 (stereo not given) do in these assays?
RORg inh: 14µM*; PLK1 PBD inh: -2%; Sfp PPTase inh: 7%; VP16 counter: -96%; ALDH1A1 inh: -6%

What do the screens show for `COc1cccc(CC(=O)N2CCc3nc(-c4ccccc4)c4c(c3C2)CO[C@@H](C)C4)c1`?
Sfp PPTase inh: 0%; ALDH1A1 inh: 12%[13.5 µM]

Results for Cc1ccc2cc(CN(CC3CCCO3)C(=S)NCc3ccco3)c(=O)[nH]c2c1C (stereo not given) ?
RORg inh: 39%; PLK1 PBD inh: 15µM*; Sfp PPTase inh: 32µM*; VP16 counter: -22%; ALDH1A1 inh: 22µM*

How did CCCNC(=O)Nc1nc(C(N)c2ccc(OC)cc2)cs1 (stereo not given) do in these assays?
PLK1 PBD inh: -5%
